Data published in PubChem BioAssay (NCATS).
Results filed as inconclusive are left out. Where a call stands in place of a potency, no number is given. Active and inactive are the calls of the source. Calls follow the shape of the dose curve; as a rule, active = well fitted curve in the direction sought with a large enough effect; inconclusive = small, poorly fitted or top-dose-only effect, or another doubt; inactive = no such curve, though single readings can be large; an effect the other way counts as inactive or inconclusive.

Experiments:
[1] = test system: HACAT; test: qHTS assay to identify novel small-molecules to repurpose for Merkel cell carcinoma treatment (AID 1296009); conditions: MCC and control cell lines, CellTiter-Glo viability, 72 h; series mostly up to 44.8 µM; also: nearly all actives have a fitted effect of over 60% in size; also: potency is read from the fitted curve at half-maximal effect
Method in brief: (§1)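 Cell viability measured by CellTiter-Glo following 72 hr compound treatment at 37 degree celsius, with NPC and MIPE libraries tested in 8- and 11-point concentration series.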

[2] = test system: HEK293T; test: as above; conditions: MCC and control cell lines, CellTiter-Glo viability, 72 h
Method in brief: as §1

[3] = test system: MCC-13; test: as above; conditions: MCC and control cell lines, CellTiter-Glo viability, 72 h; series mostly up to 46 µM
Method in brief: as §1

[4] = test system: MCC-26; test: as above; conditions: MCC and control cell lines, CellTiter-Glo viability, 72 h; series mostly up to 46 µM
Method in brief: as §1

[5] = test system: MKL-1; test: as above; conditions: MCC and control cell lines, CellTiter-Glo viability, 72 h; series mostly up to 46 µM
Method in brief: as §1

[6] = test system: MKL-2; test: as above; conditions: MCC and control cell lines, CellTiter-Glo viability, 72 h; series mostly up to 46 µM
Method in brief: as §1

[7] = test system: NIH3T3; test: as above; conditions: MCC and control cell lines, CellTiter-Glo viability, 72 h; series mostly up to 44.8 µM
Method in brief: as §1

[8] = test system: UISO; test: as above; conditions: MCC and control cell lines, CellTiter-Glo viability, 72 h; series mostly up to 46 µM
Method in brief: as §1

[9] = test system: WaGa; test: as above; conditions: MCC and control cell lines, CellTiter-Glo viability, 72 h; series mostly up to 46 µM
Method in brief: as §1

[10] = test system: C33A; test: Primary qHTS to identify gynecologic anti-cancer compounds using libraries of approved drugs and bioactive compounds (AID 1345084); conditions: Gynecologic cancer cell panel viability, ATPlite luminescence, 48 h; series mostly up to 57.5 µM; also: nearly all actives have a fitted effect of over 55% in size
Method in brief: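 Cell viability after 48 h drug treatment, ATPlite luminescence readout; five doses.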

[11] = at 44.8 µM (top of the series) unless noted

Row | Compound | outcome [1] | outcome [2, 11] | Potency [3] | Potency [4] | Potency [5] | Potency [6] | outcome [7] | Potency [8] | Potency [9] | Potency [10] | outcome ([2]; at 17.4 µM (top of the series)) | outcome ([2]; at 44.8 µM (top of the series))
1 | NC12CC3CC(CC(C3)C1)C2 | inactive | inactive | inactive | inactive | inactive | inactive | inactive | inactive | inactive | inactive |  | 
2 | CC(C)(C)C(=O)Oc1ccc(S(=O)(=O)Nc2ccccc2C(=O)NCC(=O)O)cc1 | inactive | inactive | inactive |  | inactive | inactive |  | inactive | inactive | inactive |  | 
3 | NC(=O)OCC(COC(N)=O)c1ccccc1 | inactive | inactive | inactive |  | inactive | inactive | inactive | inactive | inactive | inactive |  | 
4 | O=C(CCCN1CCC(O)(c2ccc(Cl)cc2)CC1)c1ccc(F)cc1 | inactive |  | inactive | inactive | inactive | inactive | inactive | inactive | inactive | inactive |  | 
5 | O=C1N(c2ccccc2)c2ccccc2C1(Cc1ccncc1)Cc1ccncc1 | inactive | inactive | inactive | inactive | inactive | inactive |  | inactive | inactive | inactive |  | 
6 | CN(CCOc1ccc(NS(C)(=O)=O)cc1)CCc1ccc(NS(C)(=O)=O)cc1 | inactive | inactive | inactive | inactive | inactive | inactive | inactive | inactive | inactive | inactive |  | 
7 | NCCS(=O)(=O)O | inactive | inactive | inactive |  | inactive | inactive | inactive | inactive | inactive | inactive |  | 
8 | NS(=O)(=O)c1cc2c(cc1Cl)NCNS2(=O)=O | inactive | inactive | inactive | inactive | inactive | inactive |  | inactive | inactive | inactive |  | 
9 | COc1ccc(C2CNC(=O)C2)cc1OC1CCCC1 (stereo not drawn) | inactive | inactive | inactive |  | inactive | inactive | inactive | inactive | inactive | inactive |  | 
10 | CN1CCC(=C2c3ccccc3CC(=O)c3sccc32)CC1 | inactive |  | inactive | inactive | inactive | 9.44 µM (active) | inactive | inactive | 29.9 µM (active) | inactive |  | 
11 | COc1ccccc1OCC(O)CN1CCN(CC(=O)Nc2c(C)cccc2C)CC1 (stereo not drawn) | inactive | inactive | inactive |  | inactive | inactive | inactive | inactive | inactive | inactive |  | 
12 | CN1CCC(=C2c3ccccc3C=Cc3ccccc32)CC1 | inactive |  | inactive | inactive | inactive | 16.8 µM (active) | inactive | inactive | 26.6 µM (active) | inactive |  | 
13 | CCc1cccc2c3c([nH]c12)C(CC)(CC(=O)O)OCC3 (stereo not drawn) | inactive | inactive | inactive | inactive | inactive | inactive |  | inactive | inactive | inactive |  | 
14 | Clc1ccc2nsnc2c1NC1=NCCN1 | inactive | inactive | inactive |  | inactive | inactive | inactive | inactive | inactive | inactive |  | 
15 | COc1cc2nc(N3CCN(C(=O)C4COc5ccccc5O4)CC3)nc(N)c2cc1OC (stereo not drawn) | inactive |  | inactive | inactive | inactive | inactive | inactive | inactive | inactive | inactive |  | 
16 | Cc1ccc(C(=O)Nc2ccc(S(=O)(=O)O)c3cc(S(=O)(=O)O)cc(S(=O)(=O)O)c23)cc1NC(=O)c1cccc(NC(=O)Nc2cccc(C(=O)Nc3cc(C(=O)Nc4ccc(S(=O)(=O)O)c5cc(S(=O)(=O)O)cc(S(=O)(=O)O)c45)ccc3C)c2)c1 | inactive | inactive | inactive |  | inactive | inactive | inactive | inactive | inactive | inactive |  | 
17 | N[C@@H](Cc1c[nH]c2ccc(O)cc12)C(=O)O | inactive | inactive | inactive | inactive | inactive | inactive |  |  |  | inactive |  | 
18 | Cc1cc(C(C)(C)C)c(O)c(C)c1CC1=NCCN1 | inactive |  | inactive | inactive | inactive | inactive | inactive | inactive | inactive | inactive |  | 
19 | C[C@](N)(Cc1ccc(O)c(O)c1)C(=O)O | inactive | inactive | inactive |  | inactive | inactive |  | inactive | inactive | inactive |  | 
20 | CCOC(=O)C(C)(C)Oc1ccc(Cl)cc1 | inactive | inactive | inactive | inactive | inactive | inactive | inactive | inactive | inactive | inactive |  | 

Row | Compound | outcome [1] | outcome [2, 11] | Potency [3] | Potency [4] | Potency [5] | Potency [6] | outcome [7] | Potency [8] | Potency [9] | Potency [10] | outcome ([2]; at 17.4 µM (top of the series)) | outcome ([2]; at 44.8 µM (top of the series))
21 | CN(C)C(=N)N=C(N)N | inactive | inactive | inactive |  | inactive | inactive |  | inactive | inactive | inactive |  | 
22 | Cc1cc(C(C)(C)C)cc(C)c1CC1=NCCN1 | inactive; activator |  | inactive | inactive | inactive | inactive | inactive | inactive | inactive | inactive |  | 
23 | COc1ccc2c(c1)c(CC(=O)O)c(C)n2C(=O)c1ccc(Cl)cc1 | inactive | inactive | inactive | inactive | inactive | inactive |  | inactive | inactive | inactive |  | 
24 | COc1ccc2[nH]cc(CCNC(C)=O)c2c1 | inactive | inactive | inactive | inactive | inactive | inactive | inactive | inactive | inactive | inactive |  | 
25 | Cc1ccccc1N1C(=O)c2cc(S(N)(=O)=O)c(Cl)cc2NC1C (stereo not drawn) | inactive | inactive | inactive |  | inactive | inactive | inactive | inactive | inactive | inactive |  | 
26 | CC(C)Cc1ccc(C(C)C(=O)O)cc1 (stereo not drawn) | inactive |  | inactive | inactive | inactive | inactive | inactive [at 17.4 µM] | inactive | inactive | inactive |  | 
27 | CCC1(C)CC(=O)NC1=O (stereo not drawn) | inactive | inactive | inactive |  | inactive | inactive | inactive | inactive | inactive | inactive |  | 
28 | CCN1CCCC1CNC(=O)c1cc(S(=O)(=O)CC)c(N)cc1OC (stereo not drawn) | inactive |  | inactive | inactive | inactive | inactive | inactive | inactive | inactive | inactive |  | 
29 | CC1(C)O[C@H]2CC(=O)OC[C@]23[C@H]2CC[C@@]4(C)[C@H](c5ccoc5)OC(=O)[C@H]5O[C@]54[C@]2(C)C(=O)C[C@@H]13 | inactive |  | inactive | inactive | inactive | inactive | inactive | inactive | inactive | inactive | inactive | inactive
30 | CC1COc2c(N3CCN(C)CC3)c(F)cc3c(=O)c(C(=O)O)cn1c23 (stereo not drawn) | inactive | inactive | inactive | inactive | inactive | inactive | inactive | inactive | inactive | inactive |  | 
31 | CN(C)CCOC(c1ccccc1)c1ccccc1 | inactive | inactive | inactive | inactive | inactive | inactive | inactive | inactive | inactive | inactive |  | 
32 | CC[N+](CC)(CC)CCOc1cccc(OCC[N+](CC)(CC)CC)c1OCC[N+](CC)(CC)CC | inactive | inactive | inactive | inactive | inactive | inactive | inactive | inactive | inactive | inactive |  | 
33 | Nc1ccn([C@H]2CC[C@@H](CO)O2)c(=O)n1 | inactive | inactive | inactive | inactive | inactive | inactive |  | inactive | inactive | inactive |  | 
34 | Fc1ccc([C@@H]2CCNC[C@H]2COc2ccc3c(c2)OCO3)cc1 | inactive |  | inactive | inactive | inactive | inactive |  | inactive | inactive | inactive |  | 
35 | Cc1cnc(C(=O)NCCc2ccc(S(=O)(=O)NC(=O)NC3CCCCC3)cc2)cn1 | inactive |  | inactive | inactive | inactive | inactive |  | inactive | inactive | inactive |  | 
36 | O=C(c1ccc(OCCN2CCCCC2)cc1)c1c(-c2ccc(O)cc2)sc2cc(O)ccc12 | inactive |  | inactive |  | inactive | 15 µM (active) |  | inactive | inactive | inactive |  | 
37 | CC(C)C(=O)Nc1ccc([N+](=O)[O-])c(C(F)(F)F)c1 | inactive |  | inactive | inactive | inactive | inactive | inactive | inactive |  | inactive |  | 
38 | NCCc1cnc[nH]1 |  | inactive | inactive | inactive | inactive | inactive | inactive | inactive | inactive | inactive |  | 
39 | Nc1nnc(-c2cccc(Cl)c2Cl)c(N)n1 | inactive |  | inactive |  | inactive | inactive | inactive | inactive | inactive | inactive |  | 
40 | CN(C)C(=O)C(CCN1CCC(O)(c2ccc(Cl)cc2)CC1)(c1ccccc1)c1ccccc1 |  |  | inactive | inactive | inactive | 18.7 µM (active) |  |  |  |  |  | 
